Test results published in PubChem BioAssay (Tox21).
Inconclusive results are not listed. Active and inactive are the calls of the source. Calls come from the whole dose curve; as a rule, active = well fitted curve in the direction sought with a large enough effect in the repeat runs; inconclusive = weak or mixed curves; inactive = no such curve, though single readings can be large; an effect the other way counts as inactive or inconclusive.

What was measured:
[1] = A CellTox Green Cytotoxicity Assay to monitor cytotoxicity in HepG2 cells - 16 hour (AID 1224876); note: nearly all actives have a fitted effect of over 45% in size
Method in brief: (§1)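 Real-time cytotoxicity: fluorescence of a cell-impermeant cyanine dye binding DNA of dead HepG2 cells, measured repeatedly (0–40 h) during compound exposure at 37 C. Cells seeded 600/well with reagent, dosed after 5 h.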

[2] = qHTS RealTime-Glo MT Cell Viability Assay in HepG2 cells - 32 hour (AID 1224877); note: nearly all actives have a fitted effect of over 55% in size
Method in brief: (§2)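 Compound treatment began 5 h after plating HepG2 cells (600/well) with NanoLuc luciferase and prosubstrate. Plates stayed at 37 C for 40 h; luminescence was captured at six time points, 0 h through 40 h.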

[3] = A CellTox Green Cytotoxicity Assay to monitor cytotoxicity in HepG2 cells - 24 hour (AID 1224878); note: nearly all actives have a fitted effect of over 45% in size
Method in brief: as §1

[4] = A CellTox Green Cytotoxicity Assay to monitor cytotoxicity in HepG2 cells - 40 hour (AID 1224879); note: nearly all actives have a fitted effect of over 40% in size
Method in brief: as §1

[5] = qHTS RealTime-Glo MT Cell Viability Assay in HEK293 cells - 0 hour (AID 1224880); note: top concentration of the series differs between compounds; nearly all actives have a fitted effect of over 45% in size
Method in brief: (§3)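 Luminescence, which tracks viable cell number through reduction of the prosubstrate to a NanoLuc substrate, was read over continuous 37 C culture. Cells (600/well) were premixed with reagent and rested 5 h before 23 nL of compound in DMSO was pinned.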

[6] = A CellTox Green Cytotoxicity Assay to monitor cytotoxicity in HEK293 cells - 32 hour (AID 1224881); note: nearly all actives have a fitted effect of over 40% in size
Method in brief: (§4)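 Fluorescence from a DNA-binding dye excluded by viable cells was measured repeatedly in the same HEK293 wells (600 cells/well) during continuous compound exposure at 37 C. Each assay gives one read point: 0, 8, 16, 24, 32 or 40 h.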

[7] = A CellTox Green Cytotoxicity Assay to monitor cytotoxicity in HepG2 cells - 0 hour (AID 1224882); note: nearly all actives have a fitted effect of over 35% in size
Method in brief: as §1

[8] = A CellTox Green Cytotoxicity Assay to monitor cytotoxicity in HepG2 cells - 32 hour (AID 1224883); note: nearly all actives have a fitted effect of over 50% in size
Method in brief: as §1

[9] = A CellTox Green Cytotoxicity Assay to monitor cytotoxicity in HEK293 cells - 8 hour (AID 1224884); note: nearly all actives have a fitted effect of over 35% in size
Method in brief: as §4

[10] = qHTS RealTime-Glo MT Cell Viability Assay in HepG2 cells - 16 hour (AID 1224885); note: nearly all actives have a fitted effect of over 50% in size
Method in brief: as §2

[11] = qHTS RealTime-Glo MT Cell Viability Assay in HEK293 cells - 24 hour (AID 1224886); note: top concentration of the series differs between compounds; nearly all actives have a fitted effect of over 50% in size
Method in brief: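 Quantitative high-throughput screen of the Tox21 10K library in HEK293: cells and RealTime-Glo reagents plated together, compound added at 5 h, luminescence monitored through 40 h at 37 C.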

[12] = qHTS RealTime-Glo MT Cell Viability Assay in HEK293 cells - 8 hour (AID 1224887); note: top concentration of the series differs between compounds; nearly all actives have a fitted effect of over 50% in size
Method in brief: as §3

[13] = A CellTox Green Cytotoxicity Assay to monitor cytotoxicity in HEK293 cells - 16 hour (AID 1224888); note: nearly all actives have a fitted effect of over 35% in size
Method in brief: as §4

[14] = qHTS RealTime-Glo MT Cell Viability Assay in HepG2 cells - 0 hour (AID 1224889); note: nearly all actives have a fitted effect of over 50% in size
Method in brief: as §2

[15] = A CellTox Green Cytotoxicity Assay to monitor cytotoxicity in HepG2 cells - 8 hour (AID 1224890); note: nearly all actives have a fitted effect of over 45% in size
Method in brief: as §1

[16] = qHTS assay to identify small molecule antagonists of the estrogen receptor alpha (ER-alpha) signaling pathway using the BG1 cell line in the presence of 0.1 nM 17-beta-estradiol - cell viability counter screen (AID 1259241); note: nearly all actives have a fitted effect of over 40% in size
Method in brief: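 In this screen, hormone-deprived VM7Luc4E2 cells were seeded at 4,000 per well, dosed with compound and 0.1 nM estradiol final, and incubated 22 hr at 37C and 5% CO2; fluorogenic live-cell protease signal reported viability.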

[17] = qHTS assay to identify small molecule antagonists of the androgen receptor (AR) signaling pathway using the MDA cell line in the presence of 0.5 nM R1881 - cell viability counter screen (AID 1259242); note: nearly all actives have a fitted effect of over 45% in size
Method in brief: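 Live-cell protease activity was measured by CellTiter-Fluor fluorescence after 30 min. Before that, MDA-kb2 MMTV-luciferase cells had 16 hr at 37C without CO2, exposed to test compounds and 0.5 nM R1881 final.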

[18] = target: Estrogen receptor (Homo sapiens) (UniProt P03372); assay: qHTS assay to identify small molecule antagonists of the estrogen receptor alpha (ER-alpha) signaling pathway using the BG1 cell line in the presence of 0.1 nM 17-beta-estradiol (AID 1259244); note: nearly all actives have a fitted effect of over 50% in size
Method in brief: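 Luciferase luminescence (ONE-Glo, 30 min at room temperature) was read after 22 hr at 37C exposure to compounds plus 17beta-estradiol at 0.1 nM final. Cells were VM7Luc4E2 with endogenous ER-alpha and an ERE-driven luciferase, pre-cultured 5 days in hormone-depleted medium.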

[19] = qHTS assay to identify small molecule HDAC inhibitors (AID 1259364)
Method in brief: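 Luminescence read after 30 min room-temperature HDAC-Glo incubation measures cellular class I/II HDAC activity. Compounds were applied for 2 hr at 37 C to HCT-116 wild-type cells seeded the day before.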
% is set by controls: 0 for no effect and ±100 for the full control effect.

Sequence of Estrogen receptor (Homo sapiens) (P03372 whole entry, looked up): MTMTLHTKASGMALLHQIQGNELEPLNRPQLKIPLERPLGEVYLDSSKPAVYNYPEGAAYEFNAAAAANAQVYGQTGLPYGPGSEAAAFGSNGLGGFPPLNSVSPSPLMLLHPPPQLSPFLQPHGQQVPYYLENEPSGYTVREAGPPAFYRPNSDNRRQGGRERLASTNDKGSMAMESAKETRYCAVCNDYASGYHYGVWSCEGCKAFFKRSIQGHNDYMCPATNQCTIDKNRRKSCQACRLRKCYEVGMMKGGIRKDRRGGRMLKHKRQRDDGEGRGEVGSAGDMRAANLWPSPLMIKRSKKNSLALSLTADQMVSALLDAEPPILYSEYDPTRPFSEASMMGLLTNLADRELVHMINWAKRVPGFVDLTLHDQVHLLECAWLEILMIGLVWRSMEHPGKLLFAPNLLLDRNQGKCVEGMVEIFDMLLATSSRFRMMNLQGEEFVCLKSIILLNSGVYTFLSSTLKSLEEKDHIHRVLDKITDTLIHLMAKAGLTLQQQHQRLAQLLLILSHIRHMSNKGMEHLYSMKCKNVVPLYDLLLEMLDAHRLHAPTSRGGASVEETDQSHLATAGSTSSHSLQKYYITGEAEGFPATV

CC(C)C(=O)c1ccccc1
inactive: Potency [1] | outcome [2] | Potency [3] | Potency [4] | outcome [5] | Potency [6] | Potency [7] | Potency [8] | Potency [9] | outcome [10] | Potency [11] | Potency [12] | Potency [13] | Potency [14] | Potency [15] | Potency [16] | Potency [17] | Potency [18] | Potency [19]

COc1cc(C=O)ccc1OC(=O)C(C)C
inactive: Potency [1] | outcome [2] | Potency [3] | Potency [4] | outcome [5] | Potency [6] | Potency [7] | Potency [8] | Potency [9] | outcome [10] | Potency [11] | Potency [12] | Potency [13] | Potency [14] | Potency [15] | Potency [16] | Potency [17] | Potency [19]

CCN1CN(CC)CN(CC)C1
inactive: Potency [1] | outcome [2] | Potency [3] | Potency [4] | outcome [5] | Potency [6] | Potency [7] | Potency [8] | Potency [9] | outcome [10] | Potency [11] | Potency [12] | Potency [13] | Potency [14] | Potency [15] | Potency [16] | Potency [17] | Potency [18] | Potency [19]

CCCCC(=O)N(C)C
inactive: Potency [1] | outcome [2] | Potency [3] | Potency [4] | outcome [5] | Potency [6] | Potency [7] | Potency [8] | Potency [9] | outcome [10] | Potency [11] | Potency [12] | Potency [13] | Potency [14] | Potency [15] | Potency [16] | Potency [17] | Potency [18] | Potency [19]

CCCOC(=O)CCCCC(=O)OCCC
inactive: Potency [1] | outcome [2] | Potency [3] | Potency [4] | outcome [5] | Potency [6] | Potency [7] | Potency [8] | Potency [9] | outcome [10] | Potency [11] | Potency [12] | Potency [13] | Potency [14] | Potency [15] | Potency [16] | Potency [17] | Potency [18] | Potency [19]

CC1=CC[C@H](CC=O)C1(C)C
inactive: Potency [1] | outcome [2] | Potency [3] | Potency [4] | outcome [5] | Potency [6] | Potency [7] | Potency [8] | Potency [9] | outcome [10] | Potency [11] | Potency [12] | Potency [13] | Potency [14] | Potency [15] | Potency [16] | Potency [17] | Potency [18] | Potency [19]

CCC(CO)CO
inactive: Potency [1] | outcome [2] | Potency [3] | Potency [4] | outcome [5] | Potency [6] | Potency [7] | Potency [8] | Potency [9] | outcome [10] | Potency [11] | Potency [12] | Potency [13] | Potency [14] | Potency [15] | Potency [16] | Potency [17] | Potency [18] | Potency [19]

CC(C)CCC(=O)CCC(C)C
inactive: Potency [1] | outcome [2] | Potency [3] | Potency [4] | outcome [5] | Potency [6] | Potency [7] | Potency [8] | Potency [9] | outcome [10] | Potency [11] | Potency [12] | Potency [13] | Potency [14] | Potency [15] | Potency [16] | Potency [17] | Potency [18] | Potency [19]

O=[Si]=O
inactive: Potency [1] | outcome [2] | Potency [3] | Potency [4] | outcome [5] | Potency [6] | Potency [7] | Potency [8] | Potency [9] | outcome [10] | Potency [11] | Potency [12] | Potency [13] | Potency [14] | Potency [15] | Potency [17] | Potency [18] | Potency [19]

O=C(O)c1ccccc1C(=O)OCc1ccccc1
inactive: Potency [1] | outcome [2] | Potency [3] | Potency [4] | outcome [5] | Potency [6] | Potency [7] | Potency [8] | Potency [9] | outcome [10] | Potency [11] | Potency [12] | Potency [13] | Potency [14] | Potency [15] | Potency [17] | Potency [18] | Potency [19]

CCC1COC(=O)O1 (centres undefined)
inactive: Potency [1] | outcome [2] | Potency [3] | Potency [4] | outcome [5] | Potency [6] | Potency [7] | Potency [8] | Potency [9] | outcome [10] | Potency [11] | Potency [12] | Potency [13] | Potency [14] | Potency [15] | Potency [16] | Potency [17] | Potency [18] | Potency [19]

COCCOCCOCCOC
inactive: Potency [1] | outcome [2] | Potency [3] | Potency [4] | outcome [5] | Potency [6] | Potency [7] | Potency [8] | Potency [9] | outcome [10] | Potency [11] | Potency [12] | Potency [13] | Potency [14] | Potency [15] | Potency [16] | Potency [17] | Potency [19]

O=CN1CCOCC1
inactive: Potency [1] | outcome [2] | Potency [3] | Potency [4] | outcome [5] | Potency [6] | Potency [7] | Potency [8] | Potency [9] | outcome [10] | Potency [11] | Potency [12] | Potency [13] | Potency [14] | Potency [15] | Potency [16] | Potency [17] | Potency [18] | Potency [19]

CCCCCCCCCCCCCCCCI
inactive: cytotoxicity increase [1] -9.76% [at 15.8 µM] | activity change, negative = cytotoxic [2] 7.46% [at 15.8 µM] | cytotoxicity [3] -11% [at 15.8 µM] | cytotoxicity increase [4] -12.9% [at 15.8 µM] | activity change, negative = cytotoxicity [5] -2.88% [at 15.8 µM] | cytotoxicity increase [6] -8.24% [at 15.8 µM] | cytotoxicity [7] -4.1% [at 15.8 µM] | cytotoxicity increase [8] -12.6% [at 15.8 µM] | cytotoxicity increase [9] -6.52% [at 15.8 µM] | activity change, negative = cytotoxic [10] -8.4% [at 15.8 µM] | activity change, negative = cytotoxicity [11] -7.78% [at 15.8 µM] | activity change, negative = cytotoxicity [12] -0.789% [at 15.8 µM] | activity change [13] -4.25% [at 15.8 µM, hits give high values] | activity change, negative = cytotoxicity [14] -19.8% [at 15.8 µM] | cytotoxicity increase [15] -10.7% [at 15.8 µM] | activity change, negative = cytotoxicity [16] 7.96% [at 19 µM] | viability change, negative = cytotoxic [17] 2.57% [at 19 µM] | activity change, negative = inhibition [19] 1.82% [at 19 µM]

CCCCCCCCCCCCOC(C)=O
inactive: Potency [1] | outcome [2] | Potency [3] | Potency [4] | outcome [5] | Potency [6] | Potency [7] | Potency [8] | Potency [9] | outcome [10] | Potency [11] | Potency [12] | Potency [13] | Potency [14] | Potency [15] | Potency [17] | Potency [18] | Potency [19]
